# LANA-H2A inh: blocks KSHV LANA binding to histone H2A/H2B; Q9QR71; cell-free LANA-H2A/H2B peptide, fluorescence polarization; inhibition, % (test concentration not listed); hit rate 0.6% among 320,000; in the data active = inhibition mostly above about 10%, no sharp cut-off; inactive = mostly below about 6.7%
# TLR9-MyD88 inh: blocks human TLR9 binding to MyD88; hit rate 0.21% among 340,000; Q9NR96+Q99836; CHO BLA complementation TLR9-MyD88, CCF4 FRET ratio; inhibition, % at 4.98 µM;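 active = inhibition above the mean over all tested compounds plus 3 SD, cut at about 21% in these data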;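 also: 0% = DMSO only wells and 100% = clavulanate BLA inhibitor control wells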
# TLR4-MyD88 BLA: TLR4-MyD88 interaction inhibition in cells | HeLa CL3-4 TLR4/MyD88 BLA complementation, FRET ratio | inhibition, % at 8.4 µM | hit rate 0.18% among 200,000 | AID 861; in the data active = inhibition above about 25%;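 also: 0% = vehicle and 100% = reference inhibitor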
# m5-HT2A agonist: mouse HTR2A agonism via beta-arrestin recruitment; CHO-K1 mHTR2A beta-arrestin complementation, luminescence; percent of 30 µM serotonin response; hit rate 0.66% among 360,000; AID 624169; activation, % at 7.6 µM;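 active = activation above a run cutoff, the mean activation of all tested compounds plus 3 SD, cut at about 14% in these data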;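 also: 0% = plate median of compound wells and 100% = 30 µM serotonin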
# NOD2-RIPK2 inh: NOD2-RIPK2 protein interaction inhibition; CHO BLA complementation NOD2-RIPK2, CCF4 ratio; hit rate 0.38% among 360,000; inhibition, % at 4.98 µM; O43353; in the data active = inhibition above about 21%;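 also: 0% = vehicle only and 100% = reference blocker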
# Target sequence (O43353 whole entry, looked up): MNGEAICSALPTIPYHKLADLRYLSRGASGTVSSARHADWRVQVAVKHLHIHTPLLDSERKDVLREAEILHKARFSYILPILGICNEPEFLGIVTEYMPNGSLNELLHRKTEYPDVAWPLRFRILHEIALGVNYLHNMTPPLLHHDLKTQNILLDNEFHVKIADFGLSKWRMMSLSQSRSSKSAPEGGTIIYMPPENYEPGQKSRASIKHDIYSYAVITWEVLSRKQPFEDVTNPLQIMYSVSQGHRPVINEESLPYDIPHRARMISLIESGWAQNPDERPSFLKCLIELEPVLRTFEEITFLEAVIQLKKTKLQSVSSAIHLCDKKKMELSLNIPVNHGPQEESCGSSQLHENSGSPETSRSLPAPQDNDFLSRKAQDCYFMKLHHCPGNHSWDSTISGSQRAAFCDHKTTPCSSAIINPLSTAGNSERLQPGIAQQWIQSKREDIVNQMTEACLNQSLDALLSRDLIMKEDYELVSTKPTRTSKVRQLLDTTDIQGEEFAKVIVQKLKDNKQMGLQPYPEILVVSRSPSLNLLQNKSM
# Rtt109 HAT inh: inhibitors of Candida albicans Rtt109/Vps75 histone acetyltransferase; Q5AAJ8; purified Rtt109/Vps75, ThioGlo CoA-SH fluorescence, 4 h; inhibition, % at 34.9 µM; hit rate 0.16% among 330,000; AID 540336;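 active = inhibition of at least 50% in every replicate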
# MOR ag counter: OPRM1 agonism in mouse HTR2A counterscreen; shares compounds with m5-HT2A agonist; U2OS OPRM1 beta-arrestin PathHunter, luminescence; DMSO 0%, DAMGO 9.3 µM 100%; activation, % at 9.3 µM; hit rate 5.3% among 2,300; AID 624380;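 active = mean activation above the mean of DMSO-only wells plus 3 SD, cut at about 0.5% in these data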
# m5-HT2A ag conf: mouse HTR2A agonism confirmed; hit rate 19% among 2,300; AID 624381; CHO-K1 PathHunter beta-arrestin recruitment, luminescence; DMSO 0%, 30 µM serotonin 100%; activation, % at 7.6 µM; shares compounds with m5-HT2A agonist;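 active = mean activation across triplicates above the hit threshold derived in the original primary screen, cut at about 15% in these data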
# Active calls of the source: *; . = no result shown. Hits are enriched below; roughly 1.8% of the tested compounds scored in any of these assays.
SMILES,LANA-H2A inh,TLR9-MyD88 inh,TLR4-MyD88 BLA,m5-HT2A agonist,NOD2-RIPK2 inh,Rtt109 HAT inh,MOR ag counter,m5-HT2A ag conf
CN(c1ccccc1C(=O)NCc1ccco1)S(C)(=O)=O,0.7,-3.7,1.4,-3.8,5.2,1.1,.,.
COc1ccc(C(C#N)CC(=O)c2ccc(OC)c(OCc3ccccc3)c2)cc1OC (stereo unspecified),.,-1.2,.,4.7,0.5,.,.,.
COc1cc(C#Cc2ccc3cc(CCO)oc(=O)c3c2)cc(OC)c1,0.0,-4.8,.,16.6*,1.4,-1.0,-0.2,-1.8
C=CCN(Cc1ccc(OC)c(OC)c1)C(=O)c1cc2cc(F)ccc2[nH]1,-1.4,-5.0,.,20.4*,0.8,0.3,-0.5,-5.0
C[C@@H]1CCCCO[C@@H](CN(C)S(=O)(=O)c2ccccc2)[C@@H](C)CN([C@H](C)CO)C(=O)c2cc(NS(=O)(=O)c3ccc(F)cc3)ccc2O1,.,5.0,.,10.0,7.4,.,.,.
CC(=O)OCCCNc1cc(SCc2ccco2)c2nonc2c1[N+](=O)[O-],15.5,-1.1,6.7,-4.6,-20.1,38.1,.,.
CC(=O)Nc1cc(NC(C)=O)cc(C(=O)OCC(=O)c2ccc3c(c2)NC(=O)CO3)c1,-4.1,-5.7,.,19.6*,-8.8,-0.1,-0.7,-3.9
C[C@H](CO)N1C[C@H](C)[C@H](CN(C)Cc2cccc(O)c2)OCc2ccccc2-c2c(n(C)c3ccccc23)C1=O,.,-5.7,.,23.2*,-4.3,.,0.2,32.3*
C=C(C)CN1CCN(S(=O)(=O)c2ccc(C)c(N(C)S(=O)(=O)c3ccc(C)cc3)c2C)CC1,-2.3,-5.8,2.7,22.0*,-23.6,-2.3,-0.4,-3.0
O=C(NCc1ccccc1Cl)C(=O)NCC1OCCN1S(=O)(=O)c1ccc(F)cc1 (stereo unspecified),3.7,-4.4,.,15.6*,-16.3,6.2,-0.6,-5.1
CC12CC3CC(C)(C1)CC(C(O)CN1CCOCC1)(C3)C2 (stereo unspecified),3.5,9.2,.,16.0*,-1.7,-8.7,-0.6,3.4
O=C(COC(=O)CCC(=O)c1ccc(Cl)cc1)NCCc1ccccc1,1.0,3.2,4.9,18.3*,0.7,9.3,-0.5,-4.1
CN=c1scc(-c2ccc(F)cc2)n1/N=C/c1ccc(O)c(O)c1,.,2.5,-2.4,16.2*,2.3,10.4,-0.5,85.2*
Cc1cc(C)nc(S/C=C/C(=O)c2ccccc2F)n1,1.0,5.7,.,2.7,9.6,1.1,.,.
COc1cc(-c2cc(NC=O)c3ncc(-c4cccc(C(=O)N(C)C)c4)n3c2)cc(OC)c1OC,.,.,.,3.1,0.8,.,.,.
COc1ccccc1CN1CC(C(=O)NCc2cc(C)on2)CCC1=O (stereo unspecified),-5.1,-5.5,.,15.8*,-5.9,-6.1,-0.3,2.1
O=C(COC(=O)c1ccc(Cl)nc1)NNC(=O)c1ccc(Br)cc1,4.2,-0.6,.,-8.4,-13.4,5.2,.,.
COc1ccc(-c2csc(-n3ncc(C(=O)O)c3C(F)(F)F)n2)cc1,14.9,-2.3,.,14.9*,-6.7,-6.3,-0.5,-3.9
Cc1noc(C)c1S(=O)(=O)Nc1ccc2c(c1)C(=O)N([C@H](C)CO)C[C@H](C)[C@@H](CN(C)C(=O)CCCN(C)C)OCCCC[C@@H](C)O2,.,4.8,.,4.2,-11.0,.,.,.
CCOC(=O)CC(=O)CSCC(=O)Nc1ccc(C)cc1,2.9,5.3,5.4,15.6*,-6.6,9.3,-0.3,0.9
CCCN1C(=O)C(=O)c2cc(C)ccc21,-1.8,-3.1,.,-8.1,11.1,-5.3,.,.
Nc1ccn([C@@H]2O[C@H](C(=O)N3CCN(c4ccc(Cl)cn4)CC3)[C@@H](O)[C@H]2O)c(=O)n1,.,.,.,-1.1,0.1,.,.,.
O=c1c(O)c(-c2ccccc2)oc2ccccc12,.,8.6,.,4.5,13.3,-9.6,.,.
COc1ccc(NC(=O)C(c2ccncc2)n2c(=O)c(-c3ccco3)nc3ccccc32)cc1 (stereo unspecified),.,.,.,-1.0,-1.7,.,.,.
O=C(c1ccco1)N1CCN(c2c(-c3ccccc3)c3cc(Cl)ccc3[nH]c2=O)CC1,4.5,8.2,6.8,52.4*,7.0,-2.8,1.3*,23.6*

# Compound activity (PubChem BioAssay)
